tested on: Noggin (protein binding on small-molecule microarray); experiment: Noggin binders on small-molecule microarray, primary screen, biochemical, 635/667 nm fluorescence (AID 1095); conditions: 635 nm fluorescence, higher = more signal;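 further: score merges 667 nm feature fluorescence with signal to noise over triplicate slides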

Structure (SMILES) | composite z-score
O=C1C[C@@](C(=O)O)(c2ccc([N+](=O)[O-])cc2)[C@@H](c2ccc(CO)cc2)N1CC12CC3CC(CC(C3)C1)C2 | 0.257
Cc1ccc(S[C@]2(C(=O)O)CC(=O)N(Cc3ccccc3C(F)(F)F)[C@@H]2c2ccc(CO)cc2)cc1 | -1.06
COC(=O)c1ccc(OC)c(/C=C\CC(CCc2ccccc2)OC(C)=O)c1 (stereo not given) | -0.358
C#CCNS(=O)(=O)N(C)C | 0.4
O=C1CSC(c2cccc([N+](=O)[O-])c2)N1c1ccccc1 (stereo not given) | 0.36
CCN(CC)c1ccc(N2CC=CC34O[C@@H]5/C=C\CCCOC(=O)C5[C@H]3C(=O)N(CCCCCO)[C@@H]4C2=O)cc1 (stereo not given in full) | -0.873
OCc1ccc(-c2cc[n+](Cc3cccc(OC(F)(F)F)c3)cc2)cc1 | 0.876
COCC1=C([C@H](O)CCc2ccccc2)[C@H](CO)[C@@H]2C(=O)N(C)C(=O)[C@@H]2C1 | 0.396
COC(=O)[C@@]1(Cc2ccc(F)cc2)[C@H]2c3cc(C(=O)N(C)C)n(Cc4ccc(C)c(F)c4F)c3C[C@H]2CN1C(=O)c1ccccc1 | -0.724
CCOC(=O)C[C@H]1[C@H](OC(=O)c2ccc(C(=O)c3ccccc3)cc2)[C@@H](NC(=O)C2CCCCC2)c2cc(OCCCO)ccc2N1C(=O)Cc1ccc(OC)cc1 | 0.544
CCCN1C(=O)[C@@]2(Cc3ccccc3)N=C(c3ccc(OCCCO)cc3)O[C@H]2c2ccccc21 | 1.29
O=C1C2C=CC(C(O)c3ccccn3)N(Nc3ccccc3)C2C(=O)N1c1ccccc1 (stereo not given) | -0.292
COc1cc(C(O)C2C=CC3C(=O)N(C)C(=O)C3N2NC(=O)OC(C)(C)C)cc(OC)c1OC (stereo not given) | -0.23
COCC(=C=CC[C@@H](O)c1ccccc1OCCO)C[C@@H](O)c1ccccn1 | 0.416
C[N+](C)(C)CCCC[C@@H]1NC(=O)[C@@H]2C[C@H](C(=O)O)[C@H](c3cccc(OCCO)c3)N2C1=O | 0.601
C=CCC(OC(C)=O)[C@@H]1[C@@H](N(Cc2ccc(-c3cccc(C(F)(F)F)c3)o2)C(=O)c2cccc3ccccc23)c2cc(OCCCO)ccc2N1C(=O)c1ccc(-c2ccccc2)cc1 (stereo not given in full) | 1.06
COCCCNC(=O)[C@@]1(C)c2ccccc2C(=O)N(c2ccc(C)cn2)[C@H]1c1ccc(CO)cc1 | -0.978
COCCCNC(=O)[C@@]1(Cc2ccccc2CN=[N+]=[N-])N=C(c2ccc(OCCCO)cc2)O[C@H]1c1ccccc1N=[N+]=[N-] | 0.399
CC1(C)[C@@H]2CC(C(O)C3C=CC4C(=O)N(c5ccccc5)C(=O)C4N3Nc3ccccc3F)=C[C@@H]1C2 (stereo not given in full) | 0.791
CCOC(=O)C[C@H]1[C@H](OC(=O)Cc2ccc3c(c2)OCO3)[C@@H](NC(=O)c2ccccc2)c2cc(OCCCO)ccc2N1C(=O)c1ccc2ccccc2n1 | 0.196
C=CC[C@]1(C(=O)NCC(O)CO)N=C(c2ccc(OCCCO)cc2)O[C@H]1c1ccccc1N=[N+]=[N-] (stereo not given in full) | -0.0496
C=C(COC)C(=O)CC[C@H](OC(=O)c1ccccc1-c1ccccc1C(=O)O)c1ccc(OCCO)cc1 | 1.52
COC(=O)[C@@]1(Cc2ccc(OC)cc2)[C@H]2c3cc(C(=O)N(C)C)n(Cc4cc(F)c(F)c(F)c4)c3C[C@H]2CN1C(=O)c1ccccc1 | -0.217
C=CCC(OC(C)=O)[C@@H]1[C@@H](N(Cc2ccc(-c3ccccc3)cc2)C(=O)Cc2ccc(OC)cc2)c2cc(OCCCO)ccc2N1C(=O)c1ccc(-c2ccccc2)cc1 (stereo not given in full) | -0.0829
COc1ccc(CCNC(=O)[C@@H]2c3ccccc3C(=O)N(Cc3ccccc3)[C@H]2c2ccc(CO)cc2)cc1 | 0.107
COC(=O)C(CC#Cc1ccc2c(c1)[C@]1(C(=O)N2)[C@H](c2ccccc2OCCO)N2[C@H](c3ccccc3)[C@H](c3ccccc3)OC(=O)[C@H]2[C@@H]1C(=O)Nc1nc2ccccc2s1)C(=O)OC | 1.24
COc1cc2c(cc1OC)CN(C(=O)[C@@H]1[C@H]3C(=O)O[C@H](c4ccccc4)[C@H](c4ccccc4)N3[C@H](c3ccc(OCCO)cc3)[C@@]13C(=O)Nc1ccc(C#CCCO)cc13)CC2 | 1.46
C[N+](C)(C)CCCCCCNC(=O)[C@H]1C[C@H]2C(=O)N3CCC[C@H]3C(=O)N2[C@H]1c1cccc(OCCO)c1 | 0.666
C=C(C(=O)CC[C@H](OC(=O)c1cccnc1)c1ccc(OCCO)cc1)C(C)C | 0.986
C=C(COC)C(=O)CC[C@H](OC(=O)c1ccccc1-c1ccccc1C(=O)O)c1ccc(CO)o1 | 0.757

Source: PubChem BioAssay
